From PubChem BioAssay AID652054 (National Center for Advancing Translational Sciences (NCATS), 2013)
Out of some 360,000 compounds screened, about 9,100 (2.5%) were called active. Roughly 4% stayed inconclusive and do not appear here. Rule as the data show it: active = max response below about -50%; inconclusive = no clear call, values can overlap the other calls; inactive = above that. The full list was thinned out, with actives kept by preference.

What follows are compounds tested against D(3) dopamine receptor (Homo sapiens) (UniProt P35462) (assay: qHTS of D3 Dopamine Receptor Antagonist: qHTS). Details: D3R cells, DiscoveRx beta-arrestin luminescence, antagonist mode; active compounds read low.
How it was run: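 Cells plated overnight at 1500 cells/well, then exposed to library compounds with dopamine controls for 90 minutes at 37 degrees C. DiscoveRx reagent added for 30–60 minutes at room temperature; luminescence read, quantitative HTS format.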
% is scaled to controls: 0 for no effect and ±100 for the full control effect.

Sequence of D(3) dopamine receptor (Homo sapiens) (P35462 whole entry, looked up): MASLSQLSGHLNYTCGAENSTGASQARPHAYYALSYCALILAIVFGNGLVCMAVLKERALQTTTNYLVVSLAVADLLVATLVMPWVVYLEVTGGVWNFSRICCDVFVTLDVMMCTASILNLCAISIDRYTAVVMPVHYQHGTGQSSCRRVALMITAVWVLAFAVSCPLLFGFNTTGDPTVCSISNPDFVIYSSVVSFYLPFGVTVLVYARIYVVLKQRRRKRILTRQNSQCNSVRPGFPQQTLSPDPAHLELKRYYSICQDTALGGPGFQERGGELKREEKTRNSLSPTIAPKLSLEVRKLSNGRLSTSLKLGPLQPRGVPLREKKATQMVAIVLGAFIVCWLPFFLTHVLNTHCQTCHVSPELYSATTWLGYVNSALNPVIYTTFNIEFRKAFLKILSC

Max response, negative = inhibition, inactive:
CCOC(=O)N1CCN(C(c2ccnc3ccccc23)c2nnnn2-c2c(C)cccc2C)CC1 (centres undefined) -7.2%
CCc1ccc(OCC(O)CN2CCN(CCO)CC2)cc1 (centres undefined) 18.7%
CCc1nc2ccccc2c(C(=O)NCc2ccc(OC)cc2)c1C -8.59%
CN(C)C(=O)c1cccn(Cc2cccc(C(F)(F)F)c2)c1=O 22.1%
CCN(C(=O)Nc1cccc2ccccc12)c1ccccc1 -20.4%
COc1ccc(OCC(=O)Nc2ccc(N3CCC(C)CC3)cc2)cc1 -0.541%
Cc1cccc(N2CCN(C(=O)c3cc4c(=O)[nH]c5ccccc5c4n3C)CC2)c1C 2.48%
N#C/C(=C(/O)Cc1cccc2ccccc12)c1nc2ccccc2s1 -26.8%
COCCNc1nc(NCc2ccc(NC(C)=O)cc2)c2sccc2n1 23.6%
OCCN1CCN(c2ncnc3c2ncn3[C@H]2CN(Cc3ccco3)C[C@@H](CO)O2)CC1 -7.83%
O=C(NCCOc1ccccc1)N1[C@H]2CC[C@@H]1C=C(c1ccc(F)cc1OCc1ccccc1)C2 56.5%
O=C1CCC(=O)N1CCC(=O)N(C(=O)NC1CCCCC1)C1CCCCC1 14.6%
Cc1ccc(S(=O)(=O)N2CCOCC2)cc1NC(=O)c1ccncc1 -9.56%
CC1(C(=O)Nc2cccnc2)Cc2c(-c3ccccc3)ccnc2O1 (centres undefined) 25.1%
FC(F)(F)c1ccccc1Cc1c(-c2ccccc2)nc2c3ccccc3ccn12 -14.4%
Fc1cccc(Cc2c(-c3cccc(Cl)c3)nc3ccc(Br)cn23)c1 12.6%
Cc1cccc(C)c1-n1nnnc1C1(C)CCC(=O)N1CCOc1ccccc1 (centres undefined) 8.1%
COc1ccc(S(=O)(=O)N[C@@H]2C=C[C@@H](CC(=O)N3CCc4ccccc4C3)O[C@@H]2CO)cc1 -0.0851%
O=C(NCc1ccco1)C1(c2ccc(Cl)cc2)CCCC1 -5.37%
CCn1c(COc2ccc(OC)cc2)nnc1SCC(=O)Nc1cc(OC)ccc1OC 5.77%
COc1cc(C=C(OC(C)=O)c2ccc3c(c2)OCO3)cc(OC)c1OC 24.2%
CCc1nc2c(OCC(=O)C(C)(C)C)cccn2c1N(C)C(=O)c1ccccc1F -24.2%
COc1ccc(NC(=O)c2ccc(C#CC(C)(C)O)cc2)cc1 -1.8%
CO[C@@H]1CN(C)C(=O)c2cc(NC(=O)C3CC3)ccc2OC[C@H](C)N(C(=O)CN2CCOCC2)C[C@@H]1C -4.53%
Cc1cccc(C)c1NC(=O)C(c1ccc(C(F)(F)F)cc1)n1c(=O)c(-c2ccco2)nc2ccccc21 (centres undefined) -12.7%
CCCCc1nc2ccc(F)cc2cc1C 20.6%
Cc1ccsc1/C=N/n1c(=S)[nH]nc(C)c1=O -20.9%
CCCCNC(=O)C[C@@H]1C[C@@]2(C(=O)OCC)CCC=C2N(Cc2ccco2)C1=O -17.5%
Cc1ccc(-c2cnc(C(O)c3cccc(C)c3C)[nH]2)cc1 (centres undefined) -20.7%
CC(C)CCNC(=O)c1[nH]c(C(F)(F)F)nc1-c1ccccc1 0%
CC1(C2CC2)NC(=O)N(CC(=O)N2CCN(c3ccccc3F)CC2)C1=O (centres undefined) -14.5%
COC(=O)C1=C(C)N(C)C(=O)NC1c1ccc([N+](=O)[O-])o1 (centres undefined) -10.8%
Cc1nnc(SCC(=O)NNC(=O)c2ccc(Cl)cc2)n1CC1CCCO1 (centres undefined) -18.7%
Cc1ccccc1S(=O)(=O)N1[C@@H](c2cccc(Cl)c2)C(C(=O)OC(C)(C)C)=CC[C@H]1c1ccc(Cl)cc1 6.92%
CCOC(=O)C1C(=O)NCC1c1ccccc1 (centres undefined) -22.2%
COc1ccc(NC(=O)COC(=O)C2COc3ccccc3O2)cc1 (centres undefined) -20.1%
CC(=O)NC(c1cccc(F)c1)c1nc(-c2cccc(F)c2)cs1 (centres undefined) 2.77%
CCOC(=O)[C@]12CCCC=C1N(CCC1=CCCCC1)C(=O)[C@H](CC(=O)NCCCCc1ccccc1)C2 -12.8%
Cc1cc2oc(C(=O)Nc3c(C)n(C)n(-c4ccccc4)c3=O)c(C)c2cc1Cl -21.8%
CCn1c(SCC(=O)N2CCCC2=O)nc2ccccc21 7.76%
Cn1nnnc1SCC(=O)N1CCN(C(c2ccccc2)c2ccccc2)CC1 2.83%
CNC(=O)C[C@H]1C(=O)N(Cc2ccccc2)C[C@@H]1CSC -17.4%
Cc1cc(=O)c2ccc(NC(=O)c3ccccc3)cc2[nH]1 13.3%
COc1ncnc2c1ncn2CCCNCCN1CCOCC1 20.7%

Max response, negative = inhibition, active:
CCOC(=O)C1CCCCN1Cc1ccc(OC)c(OC)c1OC (centres undefined) -50.5%
CC(=O)Nc1ccc(N2C(=O)C3C4CC(=O)C(c5ccccc54)C3C2=O)cc1 (centres undefined) -60%
O=[N+]([O-])c1ccccc1S(=O)(=O)Nc1cccc2cccnc12 -72%
CC(=O)Nc1cc(-c2cccc(CO)c2)cn2c(-c3cccc(C(F)(F)F)c3)cnc12 -52.6%
CC1CC(C)CN(C/C=C/c2ccccc2[N+](=O)[O-])C1 (centres undefined) -73.4%
O=C(CSc1c2c(nc3ccc(Cl)cc13)CCCC2)NCc1ccco1 -79.5%
CCOc1ccc(NS(=O)(=O)c2ccc(C(=O)NC3CCN(Cc4ccccc4)CC3)cc2)cc1 -68.8%
O=[N+]([O-])c1ccc(N=NNc2ccc([N+](=O)[O-])cc2)cc1 -50.6%
O=C(Cc1csc(Nc2nc(=S)[nH]c3ccccc23)n1)NCCCN1CCN(c2cccc(Cl)c2)CC1 -83.7%
Cc1ccc(NC(=O)N2CCSc3ccccc32)cc1 -50.5%
